Here are results for 59 compounds from PubChem BioAssay AID504332 (National Center for Advancing Translational Sciences (NCATS), 2011).

The whole screen tested about 350,000 compounds, of which about 31,000 (8.9%) were called active. Entries that show only a call come without a potency. About 15% were inconclusive and are not listed. Only a selection was taken, and actives are over-represented in it overall. A number with no mark means an inactive call. The call rests on the fitted dose curve; in most records, active means well fitted inhibition curve with a large enough effect; inconclusive means small, poorly fitted or top-dose-only effect; inactive means no such curve, though single readings can be large or run the other way.
Potency means the concentration at half of the fitted maximal effect.

Chain of Histone-lysine N-methyltransferase EHMT2 (Homo sapiens) (Q96KQ7 913-1193 limits assumed): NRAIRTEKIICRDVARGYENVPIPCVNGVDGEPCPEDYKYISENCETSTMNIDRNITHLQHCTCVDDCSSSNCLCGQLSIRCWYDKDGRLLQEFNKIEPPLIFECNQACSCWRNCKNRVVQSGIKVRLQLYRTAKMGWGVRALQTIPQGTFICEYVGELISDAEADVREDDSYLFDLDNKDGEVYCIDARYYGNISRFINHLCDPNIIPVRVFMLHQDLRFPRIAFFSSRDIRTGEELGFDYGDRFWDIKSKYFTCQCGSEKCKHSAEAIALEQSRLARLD

This assay concerns the target Histone-lysine N-methyltransferase EHMT2 (Homo sapiens) (UniProt Q96KQ7). As to the kind of experiment: qHTS Assay for Inhibitors of Histone Lysine Methyltransferase G9a. Further: nearly all actives have a fitted effect of over 75% in size. To be noted: G9a H3K9 monomethylation, AlphaScreen, 2 h; series mostly up to 59 µM. A digest of the protocol:
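Compounds were preincubated with 20 nM G9a for 15 min, after which biotinylated H3K9 peptide (500 nM) and SAM (20 uM) started a 2 h room-temperature reaction. Monomethylated product was quantified by antibody-based AlphaScreen chemiluminescence.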
With `Cc1ccc(OCc2n[nH]c(=S)n2-c2ccc(C)cc2)cc1`, the Potency result is “inactive”.
Take `COc1cccc(-n2c(=S)[nH]c3c(oc4ccccc43)c2=O)c1`: the Potency is 44.7 µM (active).
Take `CN(C)/C=C1/C(=O)Nc2ccccc21`: the activity, negative = inhibition was -2.73% [at 12.7 µM].
`O=C(/C=C/c1ccccc1)Nc1cc(-c2nc3cc(Cl)ccc3o2)ccc1Cl`: the Potency result is “inactive”.
Turning to `O=C(c1cccc(F)c1)N1CCC2(CC1)CCN(c1ccccc1)CC2`, the activity, negative = inhibition was -4.3% [at 12.7 µM].
For the compound `Cc1ccc(Cl)cc1N(C)C(=O)Cn1nc(Cc2cccnc2)c2ccccc2c1=O`, the Potency entry is “inactive”.
Still for that read-out and setting: the same measure for `CC(C)(C)C(=O)COC(=O)c1cc(S(=O)(=O)N2CCCCC2)ccc1N1CCOCC1`: “inactive”; for `CC(C)(C)c1ccc(OC2=CS(=O)(=O)c3ccccc32)cc1`: “inactive”; for `CCN1C(=O)c2ccccc2S(=O)c2ccc(C(=O)NCc3ccc(F)cc3)cc21` (centres undefined): “inactive”.
On the same count and under the same terms, the same measure for `Cc1ccc(-c2csc(N3CCN(c4cc5c(cc4Cl)nc(-c4ccncc4)n5CCOCCO)CC3)n2)cc1`: 50.1 µM (active).
Same read-out and setting: the same measure for `Cc1cc(F)ccc1NS(=O)(=O)c1ccc(-n2cccn2)cc1`: “inactive”; for `COc1ccc(C(=O)Nc2nonc2-c2ccc(OC)c(OC)c2)cc1Cl`: “inactive”; for `O=C(NCC#CCSc1nnc(-c2cccc3ccccc23)o1)c1cccs1`: 3.16 µM (active).
For `O=[N+]([O-])c1cc([N+](=O)[O-])c2cccnc2c1O`, the Potency was 31.6 µM (active).
The same measure, in the same setting: the same measure for `Cc1ccccc1NC(=S)NNC(=O)c1cccc(Br)c1`: “inactive”.
Still for that read-out and setting: the same measure for `Cc1nn(CC(=O)N2CCN(c3cccc(C(F)(F)F)c3)CC2)c(=O)c2cc3sccc3n12`: “inactive”.
On the same count and under the same terms, the same measure for `COC(=O)C1CCN(C(=O)c2cc(=O)[nH]c3ccccc23)CC1`: “inactive”; for `O=C(COc1ccccc1F)OCc1cc(=O)n2nc(C3CCCCC3)sc2n1`: “inactive”; for `CCCCn1c(N)c(N(CC(C)C)C(=O)c2ccc(-n3c(C)ccc3C)cc2)c(=O)[nH]c1=O`: 56.2 µM (active).
As to `Cc1ccc2nc(CNC(=O)c3ccccc3)[nH]c2c1`, the Potency result is “inactive”.
Regarding `COc1ccc2c(C)cc(SCC(=O)NCC3CCCO3)nc2c1` (centres undefined), the activity, negative = inhibition is 17.7% [at 2.33 µM].
Turning to `CCC(C)Sc1nc2c(c(=O)[nH]c(=O)n2C)n1CC(O)COc1cccc2ccccc12` (centres undefined), the Potency is 7.94 µM (active).
Turning to `COc1ccccc1-c1noc(-c2ccc(NCc3ccccc3)c([N+](=O)[O-])c2)n1`, the Potency result was “inactive”.
Still for that read-out and setting: the same measure for `COc1ccc2c(c1)c(=O)c(S(=O)(=O)c1ccc(F)cc1)cn2CC(=O)Nc1ccc(C)cc1C`: “inactive”; for `Cc1ccc(CNC(=O)CSc2c3c(nc4cc(Cl)ccc24)CCCC3)cc1`: “inactive”; for `COc1ccc(N2CC(NS(=O)(=O)c3ccc4ccccc4c3)CC2=O)cc1` (centres undefined): “inactive”.
The same measure, in the same setting: the same measure for `CC(=O)c1ccc(NC(=O)C2CCN(S(=O)(=O)c3c(C)noc3/C=C/c3ccc(C)cc3)CC2)cc1`: “inactive”.
Take `Cc1c(C(=O)CN2CCOCC2)[nH]c2ccccc12`: the Potency was 39.8 µM (active).
In the case of `Cc1ccc(Cc2nnc(SCC(=O)Nc3ccc(C)cc3C)[nH]c2=O)cc1`, the activity, negative = inhibition was -35.1% [at 102 µM].
Take `CCCNC(=O)CSc1nc(Cc2ccccc2)nc2ccccc12`: the Potency entry was “inactive”.
As for `CC(C)(C)c1ccc(C(=O)NCCC(=O)NCc2ccco2)cc1`, the Potency was 44.7 µM (active).
The same measure, in the same setting: the same measure for `Cc1ccccc1-c1ccc(C(=O)O)s1`: “inactive”; for `Cc1ccc(C2(C)NC(=O)N(CC(=O)Nc3ccccc3C(=O)N3CCCCC3)C2=O)cc1` (centres undefined): “inactive”; for `Cn1c(SCC(=O)N2CCCCC2)nc2c(c1=O)SCC2`: “inactive”.
Same read-out and setting: the same measure for `COc1ccc(/C=N/OCc2ccccc2C#N)c(OC)c1`: “inactive”.
Still for that read-out and setting: the same measure for `O=C1N(Cc2ccccc2)c2ccc(Cl)cc2C1(O)c1c[nH]c2ccccc12` (centres undefined): “inactive”; for `COc1ccc(C(=O)Oc2cc(/C=N/NS(=O)(=O)c3ccc(C)cc3)ccc2OC)cc1`: “inactive”; for `O=C(Nc1ccccc1)OCc1cc(-c2ccc(Cl)cc2)on1`: “inactive”.
As to `O=C(CSc1ncn[nH]1)Nc1nsc(-c2ccccc2)n1`, the Potency result is “inactive”.
Consider `C[C@@H]1O[C@@H](OC[C@H]2O[C@@H](Oc3c(-c4ccc(O)cc4)oc4cc(O)cc(O)c4c3=O)[C@H](O)[C@@H](O)[C@@H]2O)[C@H](O)[C@H](O)[C@H]1O`, for which the activity, negative = inhibition was 4.77% [at 12.7 µM].
In the case of `O=C1C(=O)N(CCCO)C(c2ccccc2)/C1=C(\O)c1ccc(Br)cc1` (centres undefined), the activity, negative = inhibition was 12.3% [at 0.501 µM].
Turning to `Cc1ccc(-c2nc(SCc3ccc(Br)cc3)n3[nH]c(=O)cc3n2)cc1`, the Potency entry is “inactive”.
Consider `Nc1nnnn1/N=C/c1cccs1`, for which the Potency result is “inactive”.
For `O=C(COC(=O)c1ncc(Cl)c(Cl)c1Cl)NC1CCS(=O)(=O)C1` (centres undefined), the activity, negative = inhibition is 3.15% [at 12.7 µM].
Still for that read-out and setting: the same measure for `CC(=O)CC[C@@H](C)O[C@@H]1OC(C)[C@H](O)CC1O` (some centres undefined): 14.8% [at 2.33 µM].
With `O=C(CN1C(=O)NC2(CCCCC2)C1=O)N1CCN(C(=O)c2cccs2)CC1`, the activity, negative = inhibition is -17% [at 2.33 µM].
Take `COc1ccc(CCN2C(=O)N(c3cccc(OC)c3)C(=O)C2CC(=O)Nc2ccccc2)cc1` (centres undefined): the Potency result was “inactive”.
For `CCCc1nnc(NC(=O)CCC(=O)NC2CC2)s1`, the activity, negative = inhibition was -1.79% [at 102 µM].
As for `O=C(CNC(=O)c1ccccc1Br)NNC(=O)c1cccs1`, the Potency result was “inactive”.
Still for that read-out and setting: the same measure for `COc1ccc(S(=O)(=O)Nc2cc3c(C(=O)OC(C)C)c(C)oc3c3ccccc23)cc1`: “inactive”.
The same measure, in the same setting: the same measure for `Cc1cccc(C)c1NC(=O)COC(=O)c1ccccc1O`: “inactive”; for `Cc1cc(/C=C2\SC(=Nc3ccc(N4CCOCC4)cc3)N(C)C2=O)c(C)n1-c1cccnc1`: 70.8 µM (active); for `COc1ccc(C(=O)NC(=S)N2CCNC(=O)C2CC(=O)OC(C)C)cc1` (centres undefined): 25.1 µM (active).
Regarding `COc1ccccc1-n1c(=S)[nH]c2c(sc(=S)n2-c2ccc(C)cc2C)c1=O`, the Potency is 7.94 µM (active).
Same read-out and setting: the same measure for `Cc1cc(CN(C)C(=O)c2cc(COc3ccc(C)c(C)c3)on2)n[nH]1`: “inactive”; for `Cc1ccc(NC(=O)CN2c3ccccc3S(=O)(=O)c3ccccc32)cc1F`: “inactive”.
On the same count and under the same terms, the same measure for `CCOC(=O)C1CCN(c2csc3ccc(C)cc3c2=O)CC1`: “inactive”.
Take `O=C(Nc1cccnc1)c1cc(Cl)ccc1Cl`: the Potency result was “inactive”.
The same measure, in the same setting: the same measure for `Cc1c(NC(=O)c2cc(=O)c3ccccc3o2)c(=O)n(-c2ccccc2)n1C`: “inactive”.
